We go through three molecules from PubChem BioAssay AID2284360 (EPA ToxCast).

This experiment in a line: ATG_M_19_EcoTox2: Attagene TRANS-FACTORIAL EcoTox-2 HepG2 Assay for M19 Transcription Factor (Internal Marker). As to the method:
ATG_EcoTox2 is a cell-based, multiplexed assay created by modifying the existing Attagene TRANS-FACTORIAL system to include a panel of nuclear receptors from some or all the following species: human (Homo sapiens), african clawed frog (Xenopus laevis), rainbow trout (Oncorhynchus mykiss), japanese medaka (Oryzias latipes), and zebrafish (Danio rerio). The ECOTOX2-FACTORIAL format uses HepG2, a human liver cell line, with measurements taken at 24 hours after chemical dosing in a 24-well plate. ATG_M_19_EcoTox2 is one of 29 assay components calculated in the ATG_EcoTox2 assay. It is designed to make measurements of mRNA induction, a form of inducible reporter, as detected with fluorescence intensity signals by Reverse transcription polymerase chain reaction (RT-PCR) and Capillary electrophoresis technology.The assay endpoint ATG_M_19_EcoTox2 was analyzed in the positive analysis fitting direction relative to DMSO as the negative control and baseline of activity. Using a type of inducible reporter, measures of mRNA for gain-of-signal activity can be used to understand the background control at the transcription factor-level as they relate to the gene. Furthermore, this assay endpoint can be referred to as a secondary readout, because this assay has produced multiple assay endpoints where this one serves a background control function. […]
Human liver HepG2 cells are transiently transfected with multiple reporter transcription units (MRTUs) in 6-well plates using FuGene 6 reagent (Roche; 3 ml FuGene/1 mg DNA). […] A major difference between the CIS and TRANS system is that in CIS activities of endogenous TFs are measured, whereas the TRANS assay evaluates changes in activities of exogenous, chimeric NR-Gal4 proteins. […] The fragments were purified using Qiaquick PCR columns (Qiagen), analyzed on an ABI 3130xL genetic analyzer (Applied Biosystems) with peak positions identified by using a set of X-rhodamine (ROX)-labeled MapMarker1000 molecular weight standards (BioVentures). […]

Molecules are shown by their SMILES. Results filed as inconclusive are left out. Activity calls are given as the source filed them. The calls were made as follows: active = hit-call score of the fitted dose curve at least 0.9, where 1 is the maximum; inconclusive = response in the unintended direction; inactive = score below 0.9.

Regarding `[Cl][Sn]([c]1ccccc1)([c]1ccccc1)[c]1ccccc1`, the molecule was classed as inactive.
For `O=S(=O)(O)C(F)(F)C(F)(F)C(F)(F)C(F)(F)C(F)(F)C(F)(F)F`, the outcome was inactive.
For `CCCCOCN(C(=O)CCl)c1c(CC)cccc1CC`, the result was inactive.
